Assay [1] in a line: Primary qHTS for inhibitors of nuclear receptor binding SET domain protein 2 (NSD2) in an RCH-ACV wild type WT cells (2C) (AID 1645877). Further: nearly all actives have a fitted effect of over 70% in size. Further: potency means the concentration at half of the fitted maximal effect. On activity change, negative = cell killing: on the % scale 0 is the no-effect control and ±100 the full control effect.
Assay [2] has as its target Glutathione peroxidase 1 (Homo sapiens) (UniProt P07203). In words: Primary qHTS Assay for Inhibitors of Recombinant Selenoprotein Glutathione Peroxidase 1 (GPX1) (AID 1845191). Further: nearly all actives have a fitted effect of over 65% in size. On activity, negative = inhibition: on the % scale 0 is the no-effect control and ±100 the full control effect. The method, boiled down: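 GR-coupled readout: NADPH consumption tracked by fluorescence, ex 340/em 450 nm, at t=0 and after 15 min at RT. Final mix 10 nM GPX1, 1 mM GSH, 0.5 mM CHP, 0.5 mM NADPH, 100 nM GR, 0.01% BSA, following 30 min enzyme–compound preincubation.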

Assay [3] addresses Phospholipid hydroperoxide glutathione peroxidase GPX4 (Homo sapiens) (UniProt P36969). In words: Primary qHTS Assay for Inhibitors of Recombinant Selenoprotein Glutathione Peroxidase 4 (GPX4) (AID 1845192). Further: nearly all actives have a fitted effect of over 65% in size. On activity change, negative = inhibition: series mostly up to about 50 µM; on the % scale 0 is the no-effect control and ±100 the full control effect. The essentials:
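Steps: GPX4 plus compound, 30 min RT; add GR/GSH/NADPH master mix; start with cumene hydroperoxide; read 340/450 nm fluorescence at 0 and 15 min. Finals were 200 nM GPX4, 1 mM GSH, 0.5 mM CHP, 0.5 mM NADPH, 100 nM GR.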

In assay [4] the target is Luciferin 4-monooxygenase (Photinus pyralis) (UniProt P08659). In words: Primary firefly luciferase (FLuc) qHTS assay for identification of artifact compounds. (AID 1845220). Further: nearly all actives have a fitted effect of over 60% in size.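 On activity change, negative = inhibition: series mostly up to about 54 µM; plate controls were DMSO vehicle for no effect and no enzyme for full effect.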 The method, boiled down: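 Enzymatic FLuc inhibition assay: compounds pre-exposed to luciferin/ATP (10 uM each) for 15 min, then purified P. pyralis enzyme at 10 nM added. Read-out: luminescence at 5 min.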
(In general: In qHTS, concentration-response curves come from the screen itself.)

A short description of assay [5]: Primary fluorescence-based thiol-reactive (MSTI) qHTS assay for identification of artifact compounds. (AID 1845221). Further: nearly all actives have a fitted effect of over 65% in size. Further: potency means the concentration at half of the fitted maximal effect.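 On activity change, negative = thiol reactive: series mostly up to about 54 µM; thiol-reactive compounds lower the probe fluorescence signal.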 The essentials: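 In PBS pH 7.4 with 2% DMSO, each compound met 4 uM MSTI for one hour at ambient temperature, shielded from light, before fluorescence detection.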
For assay [6], the system named is Nanoluciferase (engineered Oplophorus gracilirostris luciferase). In words: Primary Nanoluciferase (NLuc) qHTS assay for identification of artifact compounds. (AID 1845222).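 Further: NLuc secreted into diluted conditioned medium of S16 cells; series mostly up to about 54 µM; 0% = DMSO and -100% = no enzyme.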 The essentials:
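S16 cell supernatant NLuc, 1:55; cpds qHTS; 15 min RT dark; Nano-Glo substrate 1:100, 5 min; luminescence; Hill fit of % inhibition.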

Assay [7] can be described thus: Primary redox qHTS assay for identification of artifact compounds. (AID 1845223).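 Further: 0% = DMSO and 100% = reference compound.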 The method, boiled down:
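Redox-cycling detection via DTT (250 uM final) oxidation coupled to Amplex Red (25 uM)/HRP (250 mU/mL) in HBSS. 15 min preincubation plus 30 min after DTT, room temperature. Ex/Em 525/598 nm; 4-parameter Hill fit against DMSO and 10 uM DA3003.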

Several values for one entry are separate records, joined by “and”; a condition that tells them apart may be missing. Equal values may be shown once. Unmarked numbers belong to inactive results. Records with an inconclusive call do not appear. Activity calls are given as the source filed them. The call rests on the fitted dose curve; in most records, active means well fitted curve in the direction sought with a large enough effect; inconclusive means small, poorly fitted or top-dose-only effect, or another doubt; inactive means no such curve, though single readings can be large; an effect the other way counts as inactive or inconclusive. *1 amine or outer side, *2 acyl side, *3 side chain or, on linkers, in order; H or OH if unused. Where a SMILES comes first, the peptide text is derived from it. [ ]: non-standard residue; d: D form. X4 = CC(C)=CCc1cc(C(O)C(N[*:1])C(=O)[*:2])ccc1O

These results are taken from PubChem BioAssay (NCATS).

Chain of Glutathione peroxidase 1 (Homo sapiens) (P07203 whole entry, looked up): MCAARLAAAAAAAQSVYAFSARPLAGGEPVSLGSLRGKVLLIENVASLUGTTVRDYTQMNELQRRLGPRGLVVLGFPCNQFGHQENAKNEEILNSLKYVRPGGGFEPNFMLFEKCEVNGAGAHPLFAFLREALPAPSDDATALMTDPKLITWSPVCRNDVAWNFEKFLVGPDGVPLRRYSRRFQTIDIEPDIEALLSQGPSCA
Chain of Phospholipid hydroperoxide glutathione peroxidase GPX4 (Homo sapiens) (P36969 whole entry, looked up): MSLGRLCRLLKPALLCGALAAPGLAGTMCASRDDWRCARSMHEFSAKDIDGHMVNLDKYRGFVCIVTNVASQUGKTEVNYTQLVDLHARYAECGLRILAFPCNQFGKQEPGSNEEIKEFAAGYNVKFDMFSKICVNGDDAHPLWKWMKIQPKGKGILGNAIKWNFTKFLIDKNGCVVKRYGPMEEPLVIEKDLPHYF

For `COc1ccc(CCO[C@@H]2CCCC[C@H]2N2CC[C@@H](O)C2)cc1OC`, the Potency entry in assay [1], in assay [2], in assay [3], in assay [4], in assay [5] and in assay [6] was “inactive” throughout. The Potency result in assay [7] is “inactive”.

Regarding `CC(C)=CCC[C@](C)(O)[C@H]1CC[C@]2(C)[C@@H]1[C@H](O)CC1[C@@]3(C)CC[C@H](O)C(C)(C)C3[C@@H](O[C@@H]3O[C@H](CO)[C@@H](O)[C@H](O)[C@H]3O[C@@H]3OC[C@@H](O)[C@H](O)[C@H]3O)C[C@]12C` (stereo partly drawn), the Potency entry in assay [1], in assay [2], in assay [3], in assay [4], in assay [5] and in assay [6] was “inactive” throughout. The Potency entry in assay [7] is “inactive”.

Take `CC1(C)CC[C@]2(C(=O)O[C@@H]3O[C@H](CO)[C@@H](O)[C@H](O)[C@H]3O)CC[C@]3(C)C(=CCC4[C@@]5(C)CC[C@H](O[C@@H]6O[C@H](C(=O)O)[C@@H](O)[C@H](O)[C@H]6O)[C@@](C)(CO)C5CC[C@]43C)C2C1` (stereo partly drawn): in assay [1], the activity change, negative = cell killing is 4.55% [at 9.23 µM]. Further, the Potency result in assay [2] and in assay [3] was “inactive” each time. Also, the activity change, negative = inhibition in assay [4] was -3.91% [at 11.6 µM]. For the same molecule, in assay [5], the activity change, negative = thiol reactive is 129% [at 11.5 µM]. The activity, negative = inhibition in assay [6] is -2.6% [at 11.6 µM]. Also, the redox activity (% of DA3003) in assay [7] was 15.6% [at 11.5 µM].

For `COc1c(Nc2ncc(Cl)c(N[C@H]3[C@@H](C(N)=O)[C@@H]4C=C[C@H]3C4)n2)ccc2c1CC[C@@H](N1CCOCC1)CC2`, in assay [1], the Potency was 3.25 µM (active). For the same molecule, the Potency entry in assay [2], in assay [3], in assay [4], in assay [5], in assay [6] and in assay [7] was “inactive” in each case.

Take `C=C1CCC2C(C(C)(C)O)CCC2(C)CC(O)C(=C)CCC1O` (stereo not drawn): the Potency in assay [1] was 10.1 µM (active). In addition, the Potency entry in assay [2], in assay [3], in assay [4], in assay [5], in assay [6] and in assay [7] was “inactive” each time.

As for `CC(C(O)/C=C/C(C)(C)O)C1CCC2(C)C3C(=O)C=C4C(CCC(O)C4(C)C)C3(C)CCC12C` (stereo not drawn), the Potency entry in assay [1], in assay [2], in assay [3], in assay [4], in assay [5] and in assay [6] was “inactive” throughout. Also, the Potency entry in assay [7] is “inactive”.

With `C=C[C@@]12COC(=O)C(=C)C1[C@@H](O)[C@H](C(=C)C(=O)OC)[C@@H](OC(=O)C(=C)CO)C2` (stereo partly drawn), the figures for the Potency in assay [1] and in assay [5] were 7.09 µM (active) and 11.6 µM (active), respectively. Moreover, the Potency entry in assay [2], in assay [3], in assay [4], in assay [6] and in assay [7] was “inactive” throughout.

For `Cc1cc(Nc2ncc3cc(-c4c(Cl)cccc4Cl)c(=O)n(C)c3n2)ccc1F`, in assay [1], the Potency is 0.817 µM (active). The Potency entry in assay [2], in assay [3], in assay [4], in assay [5], in assay [6] and in assay [7] was “inactive” throughout.

Consider `O=C(OC[C@H]1O[C@H](O[C@]2(CO)O[C@H](CO)[C@@H](O)[C@@H]2O)[C@H](O)[C@@H](O)[C@@H]1O)c1ccccc1`, for which the Potency result in assay [1], in assay [2], in assay [3], in assay [4], in assay [5] and in assay [6] was “inactive” each time. Also, the Potency result in assay [7] is “inactive”.

Take `COc1cc(O)c([C@@H](CC(=O)N2CC(C)CC(C)C2)c2ccc3c(c2)OCO3)c(OC)c1` (stereo partly drawn): the Potency result in assay [1], in assay [2], in assay [3], in assay [4], in assay [5] and in assay [6] was “inactive” throughout. Also, the Potency result in assay [7] was “inactive”.

`CC(C)=CCc1cc(C(O)C2NC(=O)CNC(=O)C(Cc3c[nH]c4ccccc34)NC(=O)C3CCCN3C(=O)CNC(=O)C(C(C)C)NC(=O)CNC2=O)ccc1O` (stereo not drawn) (cyclo(G[X4]GVGPW); configuration not given here): the activity change, negative = cell killing in assay [1] is -18.5% [at 9.23 µM]. For the same molecule, the Potency result in assay [2] and in assay [3] was “inactive” each time. In addition, in assay [4], the activity change, negative = inhibition was -7.99% [at 11.6 µM]. Moreover, the activity change, negative = thiol reactive in assay [5] is 158% [at 11.5 µM]. In assay [6], the activity, negative = inhibition was -5.03% [at 11.6 µM]. Further, the redox activity (% of DA3003) in assay [7] is 10.2% [at 11.5 µM].

As to `CC(C)(C)NCCCNC(=O)c1cccc(Br)c1`, the Potency entry in assay [1], in assay [2], in assay [3], in assay [4], in assay [5] and in assay [6] was “inactive” each time. Further, the Potency entry in assay [7] is “inactive”.

With `C[C@@H]1O[C@@H](O[C@H]2[C@H](OC(=O)[C@]34CCC(C)(C)C[C@H]3C3=CCC5[C@@]6(C)CC[C@H](O[C@@H]7O[C@H](C(=O)O)[C@@H](O)[C@H](O)[C@H]7O[C@@H]7O[C@H](CO)[C@H](O)[C@H](O)[C@H]7O)[C@@](C)(C=O)C6CC[C@@]5(C)[C@]3(C)C[C@H]4O)O[C@H](C)[C@H](O[C@@H]3O[C@H](C)[C@H](O)[C@H](O)[C@H]3O)[C@@H]2O)[C@H](O)[C@H](O)[C@H]1O[C@@H]1OC[C@@H](O)[C@H](O[C@@H]2O[C@H](CO)[C@@H](O)[C@H](O)[C@H]2O)[C@H]1O` (stereo partly drawn), the activity change, negative = cell killing in assay [1] was -94% [at 4.96 µM]. Moreover, the activity, negative = inhibition in assay [2] was 1.71% [at 9.52 µM]; in assay [6], 4.73% [at 6.45 µM]. Moreover, the outcome in assay [3] was “inactive [at 9.73 µM]”; in assay [4], “inactive [at 6.45 µM]”. In addition, in assay [5], the activity change, negative = thiol reactive was 292% [at 6.41 µM]. The redox activity (% of DA3003) in assay [7] is 3.32% [at 6.41 µM].

For `COc1ccc(Cl)c(Nc2nc3ccccc3nc2NS(=O)(=O)c2cccc(NC(=O)C(C)(C)N)c2)c1`, the Potency in assay [1] was 4.09 µM (active) and 8.33 µM (active). Moreover, the Potency result in assay [2], in assay [3], in assay [4], in assay [5], in assay [6] and in assay [7] was “inactive” in each case.
